Each structure is given as a SMILES string. Records with an inconclusive call do not appear. A call without a number means that no potency is given here. Calls of active or inactive are those of the source. Calls follow the shape of the dose curve; as a rule, active = well fitted cell-killing curve with a large enough effect; inconclusive = small, poorly fitted or top-dose-only effect; inactive = flat fitted curve, though single readings scatter.

For 20 molecules, Potency results are on record in PubChem BioAssay (NCATS).
Potency is read from the fitted curve at half-maximal effect.

The nature of the test: Cell Viability - LYMP2-024 (AID 988). Also: nearly all actives have a fitted effect of over 60% in size. The settings on record: LYMP2-024 lymphoblastoid cell viability; series mostly up to 92.2 µM. The text has this:
NIH Chemical Genomics Center [NCGC]
NIH Molecular Libraries Screening Centers Network [MLSCN]
National Institutes of Environmental Health Sciences [NIEHS]
National Toxicology Program [NTP]
We have developed a 1536-well cell-based assay for quantitative high throughput screening (qHTS) against a number of cell lines to determine in vitro cytotoxicity of small molecules. This particular assay uses a human lymphoblastoid cell line (LYMP2-024) purchased from Coriell Institute for Medical Research.
NCGC Assay Protocol Summary:
The CellTiter-Glo luminescent cell viability assay (Promega) is a homogeneous method to measure the number of viable cells in culture. The end point readout of this assay is based on quantitation of intracellular ATP, an indicator of metabolic activity, using the luciferase reaction. Luciferase catalyzes the oxidation of beetle Luciferin to oxyluciferin and light in the presence of ATP. The luminescent signal is proportional to amount of ATP present.
Using the CellTiter-Glo luminescent cell viability assay, the amount of cellular ATP was measured in the lymphoblastoid cell line with complete culture medium following compound treatment for 24 hours. The assay was performed in opaque white Kalypsys 1536-well plates. In the screen, tetraoctylammonium bromide was used as positive control. Library compounds were measured for their ability to cause acute toxicity in the cell line, as reflected by a decrease in intracellular ATP levels, in a concentration-dependent manner. […] AC50 values were determined from concentration-response data modeled with the standard Hill equation.
qHTS protocol for CellTiter Glo lymphoblastoid cellular assay
[Step] [Parameter] [Value] [Description]
1. Reagent; 5 uL; 2500 lymphoblastoid cells/well
2. Time; 5 hr; 37 C incubation
4. Controls; 23 nL; Tetraoctylammonium bromide 6.4pM to 92 uM
5. Time; 24 hr; 37 C incubation
6. Reagent; 5 uL; CellTiter Glo reagent
7. Time; 30 min; Room Temperature
8. Detection; Luminescence; Viewlux plate reader
Keywords: cell viability, cytotoxicity, lymphoblastoid cell line, luminescence, NTPHTS, NTPHTS_NCGC, NIEHS, DSSTox, MLSMR, MLSCN, NIH Roadmap, qHTS, NCGC
On to `CC(C)(c1ccc(O)cc1)c1ccc(O)cc1`, for which the Potency result was “inactive”.
To `CCCCC(CC)COC(=O)c1ccccc1C(=O)O` (stereo not given) belongs “inactive”; to `O=C(Oc1ccccc1)c1ccccc1O`, “inactive”.
Take `CC(C)C(C)(C)C(C)(C)C(C)(C)S`: the Potency entry was “inactive”.
In the case of `OCc1c[nH]c2ccccc12`, the Potency entry was “inactive”.
For `O=C(c1ccccc1)c1ccccc1`, the Potency entry is “inactive”.
On to `Cc1cc(C(C)(C)C)c(O)c(C(C)(C)C)c1`, for which the Potency entry is “inactive”.
To `CC(C)(C)c1ccc(O)c(O)c1` belongs 25.1 µM (active); to `c1ccc2occc2c1`, “inactive”; to `O=C(NO)c1ccccc1`, “inactive”.
To `Brc1ccccc1-c1ccccc1` belongs “inactive”.
As for `Nc1c2ccccc2nc2ccccc12`, the Potency was 12.6 µM (active).
The entry for `COc1cc(C=O)ccc1O` is “inactive”; for `CC(=O)OC/C=C(C)/C=C/C=C(C)/C=C/C1=C(C)CCCC1(C)C` it is 39.8 µM (active); for `C1=CC2C3C=CC(C3)C2C1` (stereo not given) it is “inactive”.
On to `Nc1cccc2c(N)cccc12`, for which the Potency result was “inactive”.
Regarding `Oc1ccccc1`, the Potency entry is “inactive”.
With `Nc1ccc(O)cc1`, the Potency was 25.1 µM (active).
Take `Cc1ccc(O)cc1`: the Potency result is “inactive”.
To `CCCCCCCCCCCCCCCC[n+]1ccccc1` belongs 15.8 µM (active).
